Screens deposited in PubChem BioAssay by National Center for Advancing Translational Sciences (NCATS).
Shown are actives, neighbours in structure and some others; about 5.9% of the full set was active somewhere.
TrxR1 substrate – qHTS Assay for Substrates of Mammalian Selenoprotein Thioredoxin Reductase 1 (TrxR1): qHTS. 0.01% of 390,000 active. purified TrxR1 substrate turnover, NADPH consumption readout. AID 588456, 2011. Potency, µM (highest dose often 114 µM), inactives show at the top dose activity change, negative = substrate turnover; further: potency means the concentration at half of the fitted maximal effect; nearly all actives have a fitted effect of over 50% in size
Target sequence (O89049 whole entry, looked up): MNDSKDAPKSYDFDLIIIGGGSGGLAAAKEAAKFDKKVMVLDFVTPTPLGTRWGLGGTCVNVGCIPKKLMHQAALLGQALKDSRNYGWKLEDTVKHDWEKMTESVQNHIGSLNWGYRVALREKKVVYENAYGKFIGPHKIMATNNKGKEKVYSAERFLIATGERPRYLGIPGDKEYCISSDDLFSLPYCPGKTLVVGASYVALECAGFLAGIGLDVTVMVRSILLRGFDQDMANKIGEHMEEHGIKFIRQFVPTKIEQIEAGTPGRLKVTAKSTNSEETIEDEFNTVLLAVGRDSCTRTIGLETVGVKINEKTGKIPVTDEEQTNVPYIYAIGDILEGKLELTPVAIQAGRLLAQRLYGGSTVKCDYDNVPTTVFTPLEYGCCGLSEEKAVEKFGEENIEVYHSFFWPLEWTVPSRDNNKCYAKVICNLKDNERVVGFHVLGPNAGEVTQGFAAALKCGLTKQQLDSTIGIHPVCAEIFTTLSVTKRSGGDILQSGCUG
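Rat TrxR1, dispensed at 90 nM, was prereduced with 400 uM NADPH (final) for 5 min at ~22 deg C, then incubated with compound 15 min before 400 uM selenite. A first-read NADPH fluorescence drop versus no-compound background flagged substrates.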
VP16 counter – VP16 counterscreen qHTS for inhibitors of ROR gamma transcriptional activity | Drosophila S2 Gal4-VP16 UAS-luciferase, luminescence, 20 h | Potency, µM (titrated, usually from 53.6 µM), inactives show at the highest dose activity, negative = inhibition, most hits filed as inhibitors | 3.5% of 310,000 active;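 further: Gal4-VP16 expression switched on by copper sulfate through the metallothionein promoter; potency means the concentration at half of the fitted maximal effect; nearly all actives have a fitted effect of over 50% in size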
Coupling enz – qHTS Assay for Inhibitors of Fructose-1,6-bisphosphate Aldolase from Giardia Lamblia: Coupling assay counterscreen; coupling enzyme system counterscreen, AmpLite Red fluorescence; activity change, negative = inhibition, % at 58.2 µM, hits read low; 0.67% of 290,000 active; in the data active means activity change below about -30%
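Activity here indicates interference with the coupling reaction, not aldolase inhibition. Compounds at 57.5 uM final met coupling enzymes for 10 min at RT; substrate and AmpLite Red detection followed, with a 525/598 nm fluorescence read after 20 min.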
GALK inh – qHTS Assay for Inhibitors of Human Galactokinase (GALK); P51570; Purified GALK, Kinase-Glo residual ATP luminescence; Potency, µM (series often up to 57.5 µM), for the others: top-dose activity change, negative = inhibition, hits mostly inhibitors; AID 1868, 2009; 0.007% of 270,000 active; further: potency means the concentration at half of the fitted maximal effect
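Luminescence from leftover ATP (Ultra-Glo luciferase/luciferin) served as read-out after a 1 h room-temperature reaction of 5 nM GALK with 35 uM ATP and 100 uM galactose.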
RORgamma inh – qHTS for inhibitors of ROR gamma transcriptional activity. Drosophila S2 Gal4-RORgamma UAS-luciferase reporter, 20 h. Potency, µM (doses to about 53.6 µM), for inactives: at the highest dose activity change, negative = inhibition, actives largely listed as inhibitors. 5.4% of 310,000 active; further: potency means the concentration at half of the fitted maximal effect; nearly all actives have a fitted effect of over 60% in size
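Compounds are pin-transferred onto Drosophila Schneider cells expressing a copper-inducible Gal4–ROR gamma transactivation domain fusion. After 1 hr, copper sulfate is added to 700 uM final; luciferase is read 20 hr later.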
TrxR1 inh – qHTS Assay for Inhibitors of Mammalian Selenoprotein Thioredoxin Reductase 1 (TrxR1): qHTS. AID 588453, 2011. Potency, µM (highest dose often 114 µM), inactives show top-dose activity change, negative = inhibition, hits mostly inhibitors. 1% of 390,000 active. Thioredoxin reductase 1, cytoplasmic (Rattus norvegicus), O89049. recombinant rTrxR1, NADPH fluorescence consumption, selenite substrate; further: potency means the concentration at half of the fitted maximal effect; nearly all actives have a fitted effect of over 65% in size
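Rat TrxR1 (90 nM in the dispensed reagent) was pre-reduced with 400 uM NADPH for 5 min at room temperature, then incubated with compound for 15 min. After 400 uM selenite was added, NADPH fluorescence (Ex 340/Em 450 nm) was followed for 8 min.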
An asterisk follows results filed as active; ? = inconclusive; / = no result given; [ ] = remark or other dose. Unless noted, the call rests on the fitted dose curve; in most records, active means well fitted curve in the direction sought with a large enough effect; inconclusive means small, poorly fitted or top-dose-only effect, or another doubt; inactive means no such curve, though single readings can be large; an effect the other way counts as inactive or inconclusive. On the % scale 0 is the no-effect control and ±100 the full control effect.

SMILES	TrxR1 substrate	VP16 counter	Coupling enz	GALK inh	RORgamma inh	TrxR1 inh
CCN(Cc1ccccc1)S(=O)(=O)c1ccc(N2CCCCS2(=O)=O)cc1	-4%[57.1 µM]	/	/	/	/	8%[57.1 µM]
Cc1cnc(NC(=O)c2sc3ccccc3c2Cl)s1	-2%[57.1 µM]	5µM*	-3	/	2µM*	26%[57.1 µM]
COCCN(C(=S)Nc1ccc(C)cc1C)C(C)c1cccs1 (stereo unspecified)	7%	?	-1	-1%	?	21%
Cc1[nH]n(-c2ccccc2)c(=O)c1/C=N/NC(=O)c1cccc(F)c1	-10%	1.3µM*	-6	0%	0.56µM*	-5%
CCC(=O)OCCNc1cc(Sc2nc3ccccc3[nH]2)c2nonc2c1[N+](=O)[O-]	-15%	4.5µM*	-2	-2%	3.2µM*	0.28µM*
CCCSCCCNC(=O)Cn1cc2c(n1)CCC(C)C2 (stereo unspecified)	-5%	-8%	3	1%	30%	5%[57.1 µM]
O=C1COc2ccc(C(=O)COC(=O)/C=C/c3ccco3)cc2N1	-1%	/	/	/	/	50µM*
Cc1ccc(-n2nc3c(=O)n(CCCC(=O)NCC(C)c4ccccc4)nc(C)c3c2C)cc1 (stereo unspecified)	0%	-5%	/	-1%	6%	20%
CN1CCN(C(=S)c2cn(CCOc3ccccc3)c3ccccc23)CC1	-2%	?	-2	0%	11µM*	0%
CC(C)OCCCn1c(=S)[nH]c2ncccc2c1=O	-2%	?	4	0%	8.9µM*	2%
C=CCn1c(-c2cc(-c3ccc(C)cc3)nc3ccccc23)n[nH]c1=S	-6%	10µM*	-1	-2%	0.89µM*	?
CC1CCC(NCC(=O)Nc2cccc(S(N)(=O)=O)c2)CC1 (stereo unspecified)	3%	-5%	1	0%	-21%	18%
S=C1SCN(CC2CC2)CN1CC1CC1	-8%	7.1µM*	0	-2%	7.9µM*	-12%
COc1ccc2nc(N3C(=O)CNC3=S)sc2c1	-10%	5.6µM*	3	/	0.5µM*	21%[57.1 µM]
CCNC(=S)NNC(=O)c1cc(-c2ccc(OCC)cc2)nc2ccccc12	12%	1%	2	/	20%	-14%
Cc1nn(CC(=O)NNC(=S)Nc2ccccc2)c(C)c1[N+](=O)[O-]	2%	13µM*	4	0%	8.9µM*	?
Cc1nn2c(NCc3ccccn3)c3c(nc2c1-c1ccccc1)CCC3	10%	0.56µM*	0	5%	0.1µM*	17%[57.1 µM]
O=C(CSc1n[nH]c(-c2ccccc2)n1)Nc1ccc(F)cc1F	-3%	-4%	/	-10%	?	-1%
Cc1noc2ncnc(N3CCCC3)c12	-3%	5%	4	-3%	-2%	13%
CCCOc1ccc(CCC(=O)N/N=C/c2ccc([N+](=O)[O-])o2)cc1	-3%	6%	1	-1%	-3%	?
CC(NC(=O)c1cccc(S(=O)(=O)N2CCN(Cc3ccccc3)CC2)c1)c1ccccc1Cl (stereo unspecified)	-9%	/	/	/	/	12%
O=C(NCc1ccc(F)cc1)c1ccccc1OCc1ccccc1	1%[57.1 µM]	-4%	-6	1%	33%	1%[57.1 µM]
Cc1ccc(C(=O)Nc2ccc(SC(F)F)cc2)s1	2%[57.1 µM]	3%	-10	4%	3%	17%[57.1 µM]
CCOC(=O)c1[nH]nc(-c2cc(CC)c(O)cc2O)c1-c1cscn1	-2%	13µM*	-24	0%	?	-2%
COc1cc(OC)cc(C(=O)NC2CCCCCCC2)c1	10%[57.1 µM]	2%	0	3%	12%	7%[57.1 µM]
SMILES	TrxR1 substrate	VP16 counter	Coupling enz	GALK inh	RORgamma inh	TrxR1 inh
CC(NC(=O)c1ccccc1F)C12CC3CC(CC(C3)C1)C2 (stereo unspecified)	4%	/	/	/	/	14%
Cc1ccc2[nH]c(O)c(N=Nc3nc4ccccc4s3)c2c1	-2%	-2%	2	-2%	2.8µM*	12%
O=C(Nc1ccc(OC(F)F)cc1)c1ccccn1	9%[57.1 µM]	-1%[10 µM]	1	0%	-10%	10%[57.1 µM]
CCn1c(Sc2ccc([N+](=O)[O-])cn2)nnc1-c1ccco1	-17%[57.1 µM]	?	4	3%	10µM*	-47%
CN(C)c1ccc(-c2sc(Nc3ccccc3)n[n+]2-c2ccc(F)cc2)cc1	-4%	3%	1	/	14µM*	13%
Cc1ccc(-n2c(-c3cn(C)nc3C)n[nH]c2=S)cc1	/	-7%	0	0%	10µM*	/
CCCCNC(=O)COC(=O)c1ccccc1F	-4%	3%	0	-2%	8%	4%
CC(=O)N1CCOc2cc(S(=O)(=O)Nc3c(C)cccc3C(C)C)c(Cl)cc21	10%[11.4 µM]	/	/	/	/	10%
C/C(=N/NC(=O)c1sc(NS(=O)(=O)c2ccc(C)cc2)nc1C)c1sc(N)nc1C	-6%	2%	3	0%	17%	16%[57.1 µM]
CN(C)/C=C(\C(=O)c1cccc(Cl)c1)c1nnnn1-c1ccccc1	-6%	?	0	/	14µM*	7%[57.1 µM]
O=C(Nc1ccccn1)c1ccc2ccccc2n1	-4%	?	-5	1%	10µM*	-9%
CCn1c([N+](=O)[O-])nc2c1c(=O)[nH]c(=O)n2C	-1%	18µM*	-38*	1%	0.56µM*	?
CN(C)c1ccc(NC(=O)c2ccc(Cn3cc([N+](=O)[O-])cn3)cc2)cc1	-1%	-5%	-6	-1%	?	7%
Oc1ccc(NC(=S)Nc2ccccc2)cc1	16%[57.1 µM]	2%	4	4%	-33%	-7%[57.1 µM]
c1ccc(-c2nc(-c3ccncc3)no2)cc1	3%[57.1 µM]	-17%	3	8%	17%	6%[57.1 µM]
COc1cc(CN2CCN(S(=O)(=O)c3ccccc3)CC2)cc(OC)c1O	1%	/	/	/	/	20µM*
COc1ccc(C)cc1NS(=O)(=O)c1c(C(=O)N2CCC(C)CC2)c(C)n(C)c1C	2%[57.1 µM]	/	/	/	/	10%[57.1 µM]
C[C@H](CO)N1C[C@H](C)[C@@H](CN(C)S(C)(=O)=O)Oc2ccc(NC(=O)Nc3ccc(C(F)(F)F)cc3)cc2C1=O	5%	/	/	/	/	5%
